Each structure is given as a SMILES string. Counter-ions that a name gives are not always drawn.

One assay relates to MOLM14. In words: cell viability relative to vehicle control; higher = less cytotoxic. Conditions: 10 µM; SRSF2 genotype: SRSF2 P95H/wt. A digest of the protocol:
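After removal of identity-inconsistent compounds, the Selleck bioactive, kinase and epigenetic probe libraries were screened on CRISPR-edited mutant clones and isogenic wild-type clones of four leukaemia lines. Plates were 384-well, each well holding 2000 cells in 50 µL medium and receiving a single 10 µM acoustically dispensed dose. CellTiter-Glo luminescence was read 48 h later, after the supernatant was taken off. Genedata Screener was used to express viability as percent of the on-plate vehicle control.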
`C[C@]12CCC3=C4CCC(=O)C=C4CC[C@H]3[C@@H]1CC[C@@]2(O)CC#N` [Dienogest]: the cell viability came out at 100%.
The same measure, in the same setting: the result for `Cc1ccc(NS(=O)(=O)c2ccc3c(c2)C2C=CCC2C(c2ccc(C(=O)O)cc2)N3)cc1C` (stereo unspecified) reads 106%; that for `CC(=O)O[C@]1(C(C)=O)CC[C@H]2[C@@H]3C[C@H](C)C4=CC(=O)C=C[C@]4(C)[C@@]3(F)[C@@H](O)C[C@@]21C` [Fluorometholone Acetate], 97.6%; that for `Cc1cccc(-c2[nH]c(C(C)(C)C)nc2-c2ccc3nccnc3c2)n1`, 105%.
For the compound `COc1ccc(Cn2ccc3ccc(C(=O)NO)cc32)cc1`, the cell viability was found to be 84.1%.
In the case of `COc1cc(C(=O)O)ccc1NC(=O)[C@@H]1N[C@@H](CC(C)(C)C)[C@](C#N)(c2ccc(Cl)cc2F)[C@H]1c1cccc(Cl)c1F` [Idasanutlin (RG-7388)], the cell viability is 86.5%.

Staying with this assay, now noted: 10 µM; SRSF2 genotype: SRSF2 wt/wt.
In the case of `COC(=O)c1ccc(O)c(C(=O)OC)c1` [Dimetghyl 4-Hydroxyisophthalate], the cell viability is 100%.
For the compound `CN1CCN(c2cccc(Nc3nc4c(-c5ccc(S(C)(=O)=O)cc5)cccn4n3)c2)CC1`, the cell viability amounted to 3.52%.
The same measure, in the same setting: the result for `NS(=O)(=O)c1cc2c(cc1Cl)NC(C(Cl)Cl)NS2(=O)=O` (stereo unspecified) [Trichlormethiazide (Achletin)] reads 106%.
On to `Nc1[nH]cnc2ncnc1-2` [Adenine hydrochloride], for which the cell viability was found to be 108%.
As to `Nc1ccc(C(=O)O)c(O)c1` [Sodium 4-Aminosalicylate], the cell viability amounted to 88.1%.
On to `O=c1c(-c2ccc(O)cc2)coc2cc(O[C@@H]3O[C@H](CO)[C@@H](O)[C@H](O)[C@H]3O)cc(O)c12` [Genistin (Genistoside)], for which the cell viability worked out at 99.7%.
Take `CC(C)=CCC[C@](C)(O[C@@H]1O[C@H](CO[C@@H]2OC[C@H](O)[C@H](O)[C@H]2O)[C@@H](O)[C@H](O)[C@H]1O)[C@H]1CC[C@]2(C)[C@@H]1[C@H](O)C[C@@H]1[C@@]3(C)CC[C@H](O[C@@H]4O[C@H](CO)[C@@H](O)[C@H](O)[C@H]4O[C@@H]4O[C@H](CO)[C@@H](O)[C@H](O)[C@H]4O)C(C)(C)[C@@H]3CC[C@]12C` [Ginsenoside Rb2]: the cell viability turned out to be 87.7%.
The same measure, in the same setting: the result for `COc1ccc(COc2ccc(Cc3cnc(N)nc3N)cc2OC)cc1` reads 88.3%.
In the case of `CCN(CC)CCCC(C)Nc1c2ccc(Cl)cc2nc2ccc(OC)cc12` (stereo unspecified) [Quinacrine Dihydrochloride Dihydrate], the cell viability turned out to be 0.64%.
On to `Cc1c(-c2ccnn2C)cc(C(=O)NCc2ccc(S(C)(=O)=O)cn2)c(=O)n1-c1cccc(C(F)(F)F)c1`, for which the cell viability was 106%.
The same measure, in the same setting: the result for `O=C(O)Cc1ccc2c(c1)C(=O)c1ccccc1CO2` [Isoxepac] reads 105%; that for `CC1(C)S[C@@H]2[C@H](NC(=O)Cc3ccccc3)C(=O)N2[C@H]1C(=O)O` [Penicillin G Sodium], 103%; that for `O=[N+]([O-])c1ccc(Sc2cccc[n+]2[O-])c2nonc12`, 0.25%.
`COC(=O)c1cc(OC)c2c(c1-c1c(C(=O)OC)cc(OC)c3c1OCO3)OCO2` [Bifendate]: the cell viability turned out to be 101%.
Still for that read-out and setting: the result for `N#Cc1ccc(-c2c(-c3ncn[nH]3)sc(N3CCOCC3)c2C#N)c(F)c1` reads 28.3%.
In the case of `Cc1ncc(CCCN(C)C)cc1Nc1ncc2c(n1)-c1ccc(C(F)(F)F)cc1NC(=S)C2`, the cell viability was 8.47%.
Same read-out and setting: the result for `Nc1ccccc1NC(=O)c1cnccn1` reads 73.9%.
Still for that read-out and setting: the result for `N[C@@H]1CCCN(c2c(/C=C3\SC(=O)NC3=O)cccc2-c2ccccc2)C1` reads 105%; that for `O=C(O)CCCC[C@@H]1CCSS1` (racemic) [Thioctic acid], 94.1%.
The same measure, in the same setting: the result for `COc1cn(-c2ccc(-n3cccn3)cc2F)nc(-c2ccnn2-c2ccccc2)c1=O` reads 107%; that for `COc1ccc(S(=O)(=O)N(CCO)c2ccccc2CN(C)C/C=C/c2ccc(Cl)cc2)cc1` [KN-93 Phosphate], 41.8%; that for `CC(C)OC(=O)C(C)(C)Oc1ccc(C(=O)c2ccc(Cl)cc2)cc1` [Fenofibrate (Tricor, Trilipix)], 98.5%.
Turning to `Cc1cc2c3c([n+](C)c4ccc(F)cc4c3c1)-c1cc(F)ccc1N2C` [RHPS 4 methosulfate], the cell viability stood at 27.5%.
Still for that read-out and setting: the result for `COc1cc(Nc2ncc(F)c(Nc3ccc4c(n3)NC(=O)C(C)(C)O4)n2)cc(OC)c1OC` reads 19.6%; that for `COc1cc2ncnc(Nc3ccc(Oc4ccccc4)cc3C)c2cc1OC`, 29.9%; that for `Cn1cc(-c2ccc(S(=O)(=O)n3ccc(/C=C/C(=O)Nc4ccccc4N)c3)cc2)cn1`, 2.05%.
On the same count and under the same terms, the result for `Cn1cc(CNCC2CCN(c3ncc(C(=O)NO)cn3)CC2)c2ccccc21` reads 0.54%.
Still for that read-out and setting: the result for `N[C@@H]1CN(c2c(F)cc3c(=O)c(C(=O)O)cn([C@@H]4C[C@@H]4F)c3c2Cl)CC12CC2` [Sitafloxacin hydrate] reads 103%.
As to `COC(=O)C1=C(C)NC(C)=C(C(=O)OC(C)C)C1c1cccc2nonc12` (stereo unspecified) [Isradipine (Dynacirc)], the cell viability came to 100%.
Same read-out and setting: the result for `O=C(Nc1nccs1)C(c1cc(F)ccc1O)N1Cc2ccccc2C1=O` (stereo unspecified) reads 97.6%.
Consider `Nc1cc(F)ccc1NC(=O)/C=C/c1cnn(C/C=C/c2ccccc2)c1`, for which the cell viability is 94.2%.
Same read-out and setting: the result for `C=C1[C@H](O)C[C@H]2[C@@H](/C=C(\C)C(=O)[C@@]3(O)C[C@H](C)[C@H](O)[C@@H]3[C@H]1O)C2(C)C` reads 98.1%; that for `O=C(Nc1cccc(C(F)(F)F)c1)Nc1cc(S(=O)(=O)NC2CC2)ccc1-c1ccsc1`, 94.4%.
As to `CC(C)(NS(=O)(=O)c1ccc2c(Cl)cnc(N=C(N)N)c2c1)C(=O)O`, the cell viability worked out at 102%.
`C[C@]12CCC3=C4CCC(=O)C=C4CC[C@H]3[C@@H]1CC[C@@]2(O)CC#N` [Dienogest]: the cell viability came out at 103%.
For `Cc1ccc(NS(=O)(=O)c2ccc3c(c2)C2C=CCC2C(c2ccc(C(=O)O)cc2)N3)cc1C` (stereo unspecified), the cell viability turned out to be 104%.
The same measure, in the same setting: the result for `CC(=O)O[C@]1(C(C)=O)CC[C@H]2[C@@H]3C[C@H](C)C4=CC(=O)C=C[C@]4(C)[C@@]3(F)[C@@H](O)C[C@@]21C` [Fluorometholone Acetate] reads 93.5%.
As for `Cc1cccc(-c2[nH]c(C(C)(C)C)nc2-c2ccc3nccnc3c2)n1`, the cell viability was 101%.
Still for that read-out and setting: the result for `COc1ccc(Cn2ccc3ccc(C(=O)NO)cc32)cc1` reads 81.6%; that for `COc1cc(C(=O)O)ccc1NC(=O)[C@@H]1N[C@@H](CC(C)(C)C)[C@](C#N)(c2ccc(Cl)cc2F)[C@H]1c1cccc(Cl)c1F` [Idasanutlin (RG-7388)], 102%.

The values are drawn from the supplement of paper PMC10981050.
